Assay results taken from the supplement of paper PMC10849652.
About 7,900 targets were measured; listed, in parts, are those with a hit and a random draw of the rest. About 0.6% of all pairs of compound and target were hits. A number with no mark means an inactive call.

Experiments:
Assay in all cases: log2 fold change, soluble protein after heating vs DMSO (PISA); higher = thermal stabilisation; K562 cells, 10 uM, 30 min; active = over 0.2 and 3.5 SD of the protein, either way, in both replicates (recomputed)
bafetinib = compound: Cc1ccc(NC(=O)c2ccc(CN3CC[C@H](N(C)C)C3)c(C(F)(F)F)c2)cc1Nc1nccc(-c2cncnc2)n1 [bafetinib]
How it was run: (§1)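 Quantification of soluble protein used TMTpro 16plex LC-MS/MS, with channel sums equalised. Samples were the supernatant after 21,000xg for 90 min of pooled aliquots from K562 cells (2×10^6 cells/mL) treated with 10 μM compound for 30 min, heated for 3 min over 48°C-58°C, and extracted in PBS with 0.5% NP-40 at 4°C. Values, from duplicates, describe thermal stability against control samples on a log2 fold-change scale.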

[1] = compound: Cc1cccc(CC(=O)N2CCc3c2ccc(-c2cn(C)c4ncnc(N)c24)c3F)n1
How it was run: as §1

nilotinib = compound: Cc1cn(-c2cc(NC(=O)c3ccc(C)c(Nc4nccc(-c5cccnc5)n4)c3)cc(C(F)(F)F)c2)cn1 [nilotinib]
How it was run: as §1

[2] = compound: Cc1nc(Nc2n[nH]c3c2CN(C(=O)N[C@H](CN(C)C)c2ccccc2)C3(C)C)c2sccc2n1
How it was run: as §1

dasatinib = compound: Cc1nc(Nc2ncc(C(=O)Nc3c(C)cccc3Cl)s2)cc(N2CCN(CCO)CC2)n1 [dasatinib]
How it was run: as §1

[3] = compound: Cc1ncc(-c2ccnc(Nc3ccc(S(C)(=O)=O)cc3)n2)n1C(C)C
How it was run: as §1

[4] = compound: Cn1cc(-c2ccc3c(c2)CCN3C(=O)Cc2cccc(C(F)(F)F)c2)c2c(N)ncnc21
How it was run: as §1

tipifarnib = compound: Cn1cncc1[C@@](N)(c1ccc(Cl)cc1)c1ccc2c(c1)c(-c1cccc(Cl)c1)cc(=O)n2C [tipifarnib]
How it was run: as §1

mubritinib = compound: FC(F)(F)c1ccc(/C=C/c2nc(COc3ccc(CCCCn4ccnn4)cc3)co2)cc1 [mubritinib]
How it was run: as §1

[5] = compound: Cn1cc(-c2ccc3nnc(C(F)(F)c4ccc5ncccc5c4)n3n2)cn1
How it was run: as §1

UniProt P29692, sequence (P29692 whole entry, looked up): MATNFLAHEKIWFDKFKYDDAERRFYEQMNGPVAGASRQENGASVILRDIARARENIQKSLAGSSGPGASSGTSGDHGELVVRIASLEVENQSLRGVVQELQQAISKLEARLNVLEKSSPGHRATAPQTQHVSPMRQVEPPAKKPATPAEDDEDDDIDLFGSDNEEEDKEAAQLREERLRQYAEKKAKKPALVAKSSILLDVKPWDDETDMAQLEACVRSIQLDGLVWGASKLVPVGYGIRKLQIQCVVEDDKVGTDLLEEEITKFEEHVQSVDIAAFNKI
UniProt Q9NSI2, sequence (Q9NSI2 whole entry, looked up): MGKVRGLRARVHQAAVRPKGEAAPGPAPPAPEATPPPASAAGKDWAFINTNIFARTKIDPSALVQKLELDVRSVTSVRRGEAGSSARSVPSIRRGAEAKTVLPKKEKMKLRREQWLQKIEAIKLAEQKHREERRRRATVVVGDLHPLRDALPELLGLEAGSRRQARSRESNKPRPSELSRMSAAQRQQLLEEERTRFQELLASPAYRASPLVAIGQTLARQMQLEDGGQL
UniProt P0CG12, sequence (P0CG12 whole entry, looked up): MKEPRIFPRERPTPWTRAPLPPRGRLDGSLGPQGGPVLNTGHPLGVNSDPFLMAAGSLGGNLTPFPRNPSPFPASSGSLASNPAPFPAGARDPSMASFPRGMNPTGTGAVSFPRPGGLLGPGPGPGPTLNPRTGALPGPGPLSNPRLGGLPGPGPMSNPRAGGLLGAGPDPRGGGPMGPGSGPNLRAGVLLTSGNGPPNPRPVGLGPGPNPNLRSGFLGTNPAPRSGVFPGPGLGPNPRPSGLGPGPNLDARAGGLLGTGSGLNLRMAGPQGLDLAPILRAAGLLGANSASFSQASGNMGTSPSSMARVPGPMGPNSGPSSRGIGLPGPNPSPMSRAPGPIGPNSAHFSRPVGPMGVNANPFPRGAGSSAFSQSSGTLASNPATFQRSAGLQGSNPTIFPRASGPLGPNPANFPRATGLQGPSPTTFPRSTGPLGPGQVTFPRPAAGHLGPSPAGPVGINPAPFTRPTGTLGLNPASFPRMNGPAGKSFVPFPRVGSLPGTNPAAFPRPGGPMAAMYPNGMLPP
UniProt Q8NF50, sequence (Q8NF50 whole entry, looked up): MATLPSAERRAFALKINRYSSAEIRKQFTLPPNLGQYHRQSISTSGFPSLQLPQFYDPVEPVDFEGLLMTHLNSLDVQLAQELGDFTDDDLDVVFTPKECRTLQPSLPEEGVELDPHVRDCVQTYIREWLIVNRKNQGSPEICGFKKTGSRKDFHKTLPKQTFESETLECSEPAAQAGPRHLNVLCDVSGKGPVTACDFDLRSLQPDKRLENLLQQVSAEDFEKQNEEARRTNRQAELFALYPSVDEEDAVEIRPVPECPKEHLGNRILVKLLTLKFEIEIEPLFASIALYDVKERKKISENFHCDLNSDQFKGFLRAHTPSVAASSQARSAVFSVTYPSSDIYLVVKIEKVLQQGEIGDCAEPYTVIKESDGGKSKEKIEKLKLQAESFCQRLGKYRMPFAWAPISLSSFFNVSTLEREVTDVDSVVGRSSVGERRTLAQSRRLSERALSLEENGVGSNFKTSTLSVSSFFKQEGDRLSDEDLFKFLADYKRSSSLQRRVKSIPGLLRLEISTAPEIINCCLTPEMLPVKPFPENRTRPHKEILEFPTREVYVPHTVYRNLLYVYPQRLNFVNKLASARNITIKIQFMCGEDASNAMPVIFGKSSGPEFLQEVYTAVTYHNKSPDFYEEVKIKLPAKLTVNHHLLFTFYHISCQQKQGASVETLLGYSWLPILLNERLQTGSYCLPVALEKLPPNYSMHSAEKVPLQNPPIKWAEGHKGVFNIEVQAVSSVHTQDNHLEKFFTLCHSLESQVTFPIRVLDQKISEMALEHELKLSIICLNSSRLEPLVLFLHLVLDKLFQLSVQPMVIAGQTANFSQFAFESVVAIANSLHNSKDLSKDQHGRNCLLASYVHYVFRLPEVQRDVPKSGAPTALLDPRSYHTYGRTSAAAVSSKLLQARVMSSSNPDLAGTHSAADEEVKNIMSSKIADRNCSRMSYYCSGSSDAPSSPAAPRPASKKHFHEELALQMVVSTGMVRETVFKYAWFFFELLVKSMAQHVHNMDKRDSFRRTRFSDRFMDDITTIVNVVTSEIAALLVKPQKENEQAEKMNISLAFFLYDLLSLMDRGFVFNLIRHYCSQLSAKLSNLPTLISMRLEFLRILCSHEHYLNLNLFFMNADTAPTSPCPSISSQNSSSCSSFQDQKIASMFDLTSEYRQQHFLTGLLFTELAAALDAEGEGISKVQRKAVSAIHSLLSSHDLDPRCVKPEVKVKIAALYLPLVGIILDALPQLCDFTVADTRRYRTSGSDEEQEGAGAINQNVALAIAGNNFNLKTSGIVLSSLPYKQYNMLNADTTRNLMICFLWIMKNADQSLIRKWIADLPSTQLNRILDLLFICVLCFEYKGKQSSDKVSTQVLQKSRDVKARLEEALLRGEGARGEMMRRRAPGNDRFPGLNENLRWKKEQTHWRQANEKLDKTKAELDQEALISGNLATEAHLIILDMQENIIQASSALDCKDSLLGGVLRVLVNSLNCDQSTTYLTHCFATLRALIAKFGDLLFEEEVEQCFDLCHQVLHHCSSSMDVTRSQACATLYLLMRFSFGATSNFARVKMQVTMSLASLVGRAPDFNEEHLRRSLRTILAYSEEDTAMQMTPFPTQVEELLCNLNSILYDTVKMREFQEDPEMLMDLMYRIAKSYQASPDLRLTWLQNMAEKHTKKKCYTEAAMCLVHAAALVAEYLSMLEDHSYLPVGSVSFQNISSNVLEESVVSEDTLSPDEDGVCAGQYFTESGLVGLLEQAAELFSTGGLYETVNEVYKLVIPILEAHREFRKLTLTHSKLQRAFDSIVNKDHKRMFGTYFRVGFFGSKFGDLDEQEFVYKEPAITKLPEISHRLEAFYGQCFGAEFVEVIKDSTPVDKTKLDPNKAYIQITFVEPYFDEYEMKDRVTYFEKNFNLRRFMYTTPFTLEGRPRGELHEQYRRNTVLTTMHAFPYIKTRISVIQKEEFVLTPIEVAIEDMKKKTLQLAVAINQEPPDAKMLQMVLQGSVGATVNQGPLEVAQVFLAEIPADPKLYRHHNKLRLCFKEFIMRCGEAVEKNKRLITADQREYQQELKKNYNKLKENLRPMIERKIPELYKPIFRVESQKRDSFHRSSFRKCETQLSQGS
UniProt P18146, sequence (P18146 whole entry, looked up): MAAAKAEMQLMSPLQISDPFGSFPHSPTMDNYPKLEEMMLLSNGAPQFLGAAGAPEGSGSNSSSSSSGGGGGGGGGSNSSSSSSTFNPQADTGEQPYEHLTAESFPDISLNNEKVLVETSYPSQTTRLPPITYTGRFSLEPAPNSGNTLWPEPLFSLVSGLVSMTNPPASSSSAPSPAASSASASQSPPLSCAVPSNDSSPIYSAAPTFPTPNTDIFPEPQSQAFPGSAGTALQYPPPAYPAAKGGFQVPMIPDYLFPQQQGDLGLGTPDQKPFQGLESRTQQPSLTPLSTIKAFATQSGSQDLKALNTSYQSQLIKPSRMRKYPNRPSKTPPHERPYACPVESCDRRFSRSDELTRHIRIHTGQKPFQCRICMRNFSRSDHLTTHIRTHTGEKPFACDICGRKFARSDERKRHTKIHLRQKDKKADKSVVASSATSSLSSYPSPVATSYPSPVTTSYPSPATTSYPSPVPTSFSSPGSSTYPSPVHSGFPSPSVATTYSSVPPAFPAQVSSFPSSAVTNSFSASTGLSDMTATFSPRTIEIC
UniProt P68104, sequence (P68104 whole entry, looked up): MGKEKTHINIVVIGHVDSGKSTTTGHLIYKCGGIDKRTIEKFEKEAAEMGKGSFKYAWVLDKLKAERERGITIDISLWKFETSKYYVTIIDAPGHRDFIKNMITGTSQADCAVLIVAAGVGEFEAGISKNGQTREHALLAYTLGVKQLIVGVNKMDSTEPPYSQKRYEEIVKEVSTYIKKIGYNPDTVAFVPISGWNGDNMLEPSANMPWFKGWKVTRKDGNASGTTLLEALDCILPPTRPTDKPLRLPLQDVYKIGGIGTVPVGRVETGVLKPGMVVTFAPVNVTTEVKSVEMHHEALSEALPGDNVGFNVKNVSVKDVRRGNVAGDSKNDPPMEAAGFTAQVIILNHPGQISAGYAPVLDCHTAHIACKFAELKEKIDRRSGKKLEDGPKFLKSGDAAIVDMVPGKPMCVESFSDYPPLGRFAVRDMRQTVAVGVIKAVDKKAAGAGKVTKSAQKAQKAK
UniProt P98173, sequence (P98173 whole entry, looked up): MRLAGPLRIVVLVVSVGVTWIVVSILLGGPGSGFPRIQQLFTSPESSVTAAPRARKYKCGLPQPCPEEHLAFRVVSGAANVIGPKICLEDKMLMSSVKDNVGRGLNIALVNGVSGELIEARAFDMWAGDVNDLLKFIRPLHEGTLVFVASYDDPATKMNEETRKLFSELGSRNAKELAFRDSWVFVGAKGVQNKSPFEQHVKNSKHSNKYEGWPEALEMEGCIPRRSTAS
UniProt Q07973, sequence (Q07973 whole entry, looked up): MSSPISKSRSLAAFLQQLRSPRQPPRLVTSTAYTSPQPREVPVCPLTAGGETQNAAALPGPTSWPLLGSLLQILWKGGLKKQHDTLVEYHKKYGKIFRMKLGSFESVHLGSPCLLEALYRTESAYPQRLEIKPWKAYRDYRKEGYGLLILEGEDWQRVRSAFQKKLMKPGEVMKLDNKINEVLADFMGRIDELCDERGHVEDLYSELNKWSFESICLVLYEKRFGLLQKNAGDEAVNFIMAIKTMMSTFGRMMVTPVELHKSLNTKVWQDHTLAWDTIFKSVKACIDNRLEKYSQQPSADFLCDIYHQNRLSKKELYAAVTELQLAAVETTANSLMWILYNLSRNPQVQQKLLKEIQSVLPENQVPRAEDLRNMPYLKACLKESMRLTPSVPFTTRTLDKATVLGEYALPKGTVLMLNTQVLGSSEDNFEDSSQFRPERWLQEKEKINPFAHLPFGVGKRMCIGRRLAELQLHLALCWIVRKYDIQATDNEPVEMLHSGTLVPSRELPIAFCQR

Target	log2 fold change (bafetinib)	log2 fold change [1]	log2 fold change (nilotinib)	log2 fold change [2]	log2 fold change (dasatinib)	log2 fold change [3]	log2 fold change [4]	log2 fold change (tipifarnib)	log2 fold change (mubritinib)	log2 fold change [5]
EIF2AK3 (UniProt Q9NZJ5)	0.082	0.535	-0.201	-0.072	-0.017	-0.067	0.845 (active)	-0.057	0.019	
DNAH10 (UniProt Q8IVF4)	0.062	-0.052	-0.092	0.037	0.093	0.043	0.102		0.154	
DNM2 isoform 4 (UniProt P50570)	0.154	0.062	-0.006	0.047	-0.007	-0.047	0.006		0.108	0.005
EDRF1 (UniProt Q3B7T1)	-0.04	-0.209			-0.157		-0.275		0.045	-0.114
EXOC2 (UniProt Q96KP1)	0.021	-0.089	-0.002	-0.135	-0.301	0.028	-0.011	-0.066	0.035	-0.081
DERPC (UniProt P0CG12)	-0.06	-0.193	0.044	-0.04	0.227	-0.126			0.049	0.245
FAM118B (UniProt Q9BPY3)	-0.083	0.028	-0.114	-0.106		0.022	0.014	-0.083	0.015	0.02
DAG1 (UniProt Q14118)	0.03	-0.076	0.085	0.003	0.025	-0.008	-0.001	0.035	0.05	0.073
DNTTIP2 (UniProt Q5QJE6)	0.148	-0.05	0.064	-0.02	0.148	-0.29	-0.104	0.256	-0.074	-0.035
CYB561A3 isoform 2 (UniProt Q8NBI2)	0.03	-0.223	0.012	0.065	0.034	-0.029	0.004	-0.087	-0.015	-0.044
DCAF6 isoform 3 (UniProt Q58WW2)	-0.071	0.009	0.009	0.02	0.008	-0.013	-0.016	0.027	0.017	0.031
DHCR24 (UniProt Q15392)	1.39 (active)	-0.001	-0.03	0.025	0.127	0.577	0.292	-0.006	0.47	0.043
DYNC1LI2 (UniProt O43237)	-0.041	-0.004	0.109	0.015	-0.068	0.125	-0.184	-0.01	0.024	0.052
FAM207A (UniProt Q9NSI2)	0.002	0.076	-0.071	-0.087	0.006	-0.059		0.003	-0.238	-0.127
CYP24A1 (UniProt Q07973)	0.373	-0.049	0.01	0.167	0.184	-0.105		0.101	-0.074	-0.057
DPYSL2 (UniProt Q16555)	-0.114	0.081	0.046	-0.063	0	0.079	0.042	0.015	-0.048	
CWC27 (UniProt Q6UX04)	-0.147	-0.059	-0.058	-0.094	-0.087	0.132	0.056	-0.146	0.109	0.022
DCTPP1 (UniProt Q9H773)	-0.053	0.105	0.008	-0.013	0.068	-0.025	0.073	0.074	0.047	0.029
EGR1 (UniProt P18146)	-0.257	0.141	-0.001	-0.352		-0.295	-0.24	0.139	-0.121	-0.106
DPP8 (UniProt Q6V1X1)	-0.054	-0.035	0.027	-0.019	0.014	-0.001	0.048	0.065	0.036	0.054
EEF1D isoform 2 (UniProt P29692)	0.025	-0.011	-0.066	-0.01	-0.051	0	-0.007	-0.103	0.081	-0.044
FAM3A (UniProt P98173)	-0.027	0.023	0.007	-0.044	0.036	-0.001	0.031	0.042	0	-0.03
DOCK8 (UniProt Q8NF50)	-0.076	-0.055	0.069	-0.057	0.052	-0.126	-0.14		0.021	-0.067
EIF2AK1 (UniProt Q9BQI3)	-0.162	0.171			-0.068		0.19	-0.035	-0.025	0
EEF1A1 (UniProt P68104)	-0.114		0.042	-0.113	-0.116	0.001	0.044	-0.057	-0.033	-0.063
FAM160A2 isoform 2 (UniProt Q8N612)	-0.208	-0.145	-0.085	0.192	-0.186	-0.101	-0.083		0.093	0.046
ECPAS (UniProt Q5VYK3)	0.031	0.105	-0.067	-0.038	-0.255 (active)	0.077	-0.011	-0.202	0.021	-0.043
EXOC5 (UniProt O00471)	-0.016	0.061	-0.109	-0.258	-0.1	-0.078	0.022	-0.076	0.039	0.026
EXOC1 (UniProt Q9NV70)	0.061	0.025	-0.034	-0.069	-0.126	-0.051	-0.008	-0.098	0.032	0.026
